Screening data: PubChem, Buhrlage Lab, Dana-Farber Cancer Institute and Novartis Institutes for BioMedical Research (Cambridge, Mass)
USP28 block = inhibitors of human USP28 deubiquitinase; inhibition, % at 25 µM; AID 1645857; actives 3% (n = 47,000); purified USP28, Ub-rhodamine cleavage fluorescence, 30 min; Q96RU2
USP30 block = blocks human USP30 ubiquitin-rhodamine cleavage; AID 1645860; actives 5.3% (n = 47,000); Q70CQ3; purified USP30, Ub-rhodamine cleavage fluorescence; inhibition, % at 25 µM
USP8 block = blocks human USP8 ubiquitin-rhodamine cleavage | purified USP8, Ub-rhodamine cleavage fluorescence, 30 min | inhibition, % at 20 µM | actives 4.2% (n = 47,000)
USP17 inh = blocks human USP17 ubiquitin-rhodamine cleavage. purified USP17, Ub-rhodamine cleavage fluorescence, 3 h. inhibition, % at 50 µM. actives 6.5% (n = 47,000). AID 1645855
USP10 inh = blocks human USP10 ubiquitin-rhodamine cleavage | inhibition, % at 20 µM | Q14694 | actives 1.1% (n = 47,000) | AID 1645856 | purified USP10, Ub-rhodamine fluorescence, 60 min
Target sequence (Q14694 whole entry, looked up): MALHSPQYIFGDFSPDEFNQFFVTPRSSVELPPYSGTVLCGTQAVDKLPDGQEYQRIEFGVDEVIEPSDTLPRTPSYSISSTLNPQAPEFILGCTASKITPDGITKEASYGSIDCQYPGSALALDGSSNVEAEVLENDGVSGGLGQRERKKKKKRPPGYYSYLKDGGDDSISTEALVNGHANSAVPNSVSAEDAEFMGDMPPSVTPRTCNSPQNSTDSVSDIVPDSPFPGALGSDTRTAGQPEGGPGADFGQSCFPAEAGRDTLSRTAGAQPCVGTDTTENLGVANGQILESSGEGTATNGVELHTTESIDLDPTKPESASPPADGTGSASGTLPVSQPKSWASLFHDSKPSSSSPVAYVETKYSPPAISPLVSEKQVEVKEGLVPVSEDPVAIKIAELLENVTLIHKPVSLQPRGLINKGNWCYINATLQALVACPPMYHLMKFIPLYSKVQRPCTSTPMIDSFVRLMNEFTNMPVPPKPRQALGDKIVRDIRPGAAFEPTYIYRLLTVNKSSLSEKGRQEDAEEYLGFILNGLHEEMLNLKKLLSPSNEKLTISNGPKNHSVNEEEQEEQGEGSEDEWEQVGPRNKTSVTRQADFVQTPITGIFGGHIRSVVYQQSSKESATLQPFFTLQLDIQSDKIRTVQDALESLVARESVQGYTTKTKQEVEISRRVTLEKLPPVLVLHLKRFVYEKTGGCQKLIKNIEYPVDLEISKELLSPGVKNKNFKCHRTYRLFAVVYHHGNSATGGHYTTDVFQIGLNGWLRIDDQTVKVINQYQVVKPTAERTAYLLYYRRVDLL
A number is an active result. In the library only some 14% were active in any assay of this set; here they are far more common. No stated cut-off is given here; in the data, active means inhibition above about 30%; inactive means the rest.

`Cc1oc(-c2ccc(C(=O)NCC3COCCO3)cc2)nc1CN1CCc2ccccc21` (centres undefined) gave USP28 block 57.3, USP30 block inactive, USP8 block inactive, USP17 inh inactive and USP10 inh inactive.
`O=C(Nc1ccc(Cl)cc1)C1C2C=CC3(O2)C1C(=O)N(CCCN1CCOCC1)C3C(=O)NC1CCCCC1` (centres undefined) gave USP28 block inactive, USP30 block inactive, USP8 block inactive, USP17 inh inactive and USP10 inh inactive.
CC(C)(C)n1ncc2c(=O)n(CC(=O)Nc3cccc([N+](=O)[O-])c3)cnc21 was read as USP28 block inactive, USP30 block inactive, USP8 block inactive, USP17 inh inactive and USP10 inh inactive.
CN1C(=O)COc2cc(-c3noc(C(=O)NC4CCCCC4)n3)ccc21 was read as USP28 block inactive, USP30 block 31, USP8 block inactive, USP17 inh inactive and USP10 inh inactive.
Screening Cc1cc(=O)n(CC(=O)NCc2ccccc2F)c2c1c(C)nn2-c1ccccc1 returned USP28 block inactive, USP30 block 33, USP8 block inactive, USP17 inh 62 and USP10 inh inactive.
For Cc1oc2c(c1C(=O)NCc1ccccn1)CN(Cc1cccc(F)c1)CC2 the results were USP28 block inactive, USP30 block inactive, USP8 block inactive, USP17 inh inactive and USP10 inh inactive.
Screening CCCN1CCN(c2ncc3c(n2)CCN(Cc2sccc2C)C3)CC1 returned USP28 block inactive, USP30 block inactive, USP8 block inactive, USP17 inh inactive and USP10 inh inactive.
For O=C(Nc1ccc(Br)cc1)C1C2C=CC3(O2)C1C(=O)N(CCc1ccccc1)C3C(=O)NC1CCCCC1 (centres undefined) the results were USP28 block inactive, USP30 block inactive, USP8 block inactive, USP17 inh inactive and USP10 inh inactive.
`CCOC(=O)C(C)Sc1ncnc2c1sc1nc(N3CCCC3)c3c(c12)CC(C)(C)OC3` (centres undefined) gave USP28 block inactive, USP30 block inactive, USP8 block 46, USP17 inh inactive and USP10 inh inactive.
O=C(C1CC1)N1CCCC(Cc2cc(-c3ccccc3F)no2)(C(=O)O)C1 (centres undefined) was read as USP28 block inactive, USP30 block inactive, USP8 block inactive, USP17 inh inactive and USP10 inh inactive.
Screening COc1ccccc1NC(=O)C1=CCN(Cc2ccc(F)cc2)CC1 returned USP28 block inactive, USP30 block inactive, USP8 block inactive, USP17 inh inactive and USP10 inh inactive.
Screening COc1ccc(-c2cc(C(C)=O)c(C)n2CCC(=O)NC2CCCCCC2)cc1 returned USP28 block inactive, USP30 block inactive, USP8 block inactive, USP17 inh inactive and USP10 inh inactive.
Screening Cc1cc2nc(SCC(=O)c3ccc(O)cc3)[nH]c2cc1C returned USP28 block inactive, USP30 block inactive, USP8 block inactive, USP17 inh 49.1 and USP10 inh inactive.
`COc1ccc2[nH]c(=O)c(CN(C(=O)Nc3cccc(Cl)c3)C3CCCC3)cc2c1` gave USP28 block inactive, USP30 block inactive, USP8 block inactive, USP17 inh inactive and USP10 inh inactive.
CN1CCN(c2ccccc2NC(=O)c2cc3c(s2)-c2ccccc2SC3)CC1 was read as USP28 block inactive, USP30 block inactive, USP8 block inactive, USP17 inh inactive and USP10 inh inactive.
For c1ccc2c(Cc3nc(-c4ccncc4)no3)cccc2c1 the results were USP28 block 85, USP30 block inactive, USP8 block inactive, USP17 inh inactive and USP10 inh inactive.
`COC(=O)c1cc(NC(=O)Nc2ccc(OC(F)(F)F)cc2)ccc1N1CCOCC1` gave USP28 block 32, USP30 block inactive, USP8 block inactive, USP17 inh inactive and USP10 inh inactive.
Screening Cc1ccc(NC(=O)Cn2c(=O)n(CC(=O)NCc3ccco3)c(=O)c3ccccc32)cc1C returned USP28 block 44, USP30 block 45, USP8 block inactive, USP17 inh 63 and USP10 inh inactive.
Screening Cc1ccccc1S(=O)(=O)NC1(c2nc(-c3cnccn3)no2)CCCCC1 returned USP28 block inactive, USP30 block inactive, USP8 block inactive, USP17 inh inactive and USP10 inh inactive.
`CC(C)c1ccc(NC(=O)C2C3C=CC4(O3)C2C(=O)N(CCc2ccc(Cl)cc2)C4C(=O)NC2CCCCC2)cc1` (centres undefined) gave USP28 block inactive, USP30 block inactive, USP8 block 54.2, USP17 inh inactive and USP10 inh inactive.
Screening COC(=O)c1cc(NC(=O)Nc2ccccc2C(F)(F)F)ccc1N1CCOCC1 returned USP28 block inactive, USP30 block inactive, USP8 block inactive, USP17 inh inactive and USP10 inh inactive.
COc1ccc(CNC(=O)CN2C(=O)C(C)=C(c3ccc(C)cc3)S2(=O)=O)cc1 was read as USP28 block 58, USP30 block inactive, USP8 block inactive, USP17 inh inactive and USP10 inh inactive.
Screening Cc1cccc(N(C(=O)c2ccc(-c3ccccc3)[nH]2)C(C(=O)NC2CCCCC2)c2ccc(F)cc2)c1 (centres undefined) returned USP28 block inactive, USP30 block inactive, USP8 block inactive, USP17 inh inactive and USP10 inh inactive.
COc1ccc(Cl)cc1NC(=O)Cn1c(=O)cc(C)c2c(C)nn(-c3ccccc3)c21 was read as USP28 block inactive, USP30 block inactive, USP8 block inactive, USP17 inh 56 and USP10 inh inactive.
Screening CCN(CC)CCn1c(NC(=O)c2ccc(S(=O)(=O)N3CCOCC3)cc2)nc2ccccc21 returned USP28 block inactive, USP30 block inactive, USP8 block 69.9, USP17 inh inactive and USP10 inh inactive.
CC(=O)O[C@@H](C/C=C(\C)C(=O)O)[C@@H](C)[C@H]1C[C@H](OC(C)=O)[C@@]2(C)C3=CC[C@H]4C(C)(C)[C@H](O)CC[C@]4(C)C3=CC[C@]12C was read as USP28 block 45.4, USP30 block 62.3, USP8 block inactive, USP17 inh 55.8 and USP10 inh 52.0.
Screening COc1ccc(CC(=O)N2CCc3nc(C(N)=O)sc3CC2)cc1 returned USP28 block inactive, USP30 block inactive, USP8 block inactive, USP17 inh inactive and USP10 inh inactive.
For O=c1[nH]c(C2CCN(S(=O)(=O)c3ccc(S(=O)(=O)NC4CC4)cc3)CC2)nc2c1nnn2Cc1ccc(F)cc1 the results were USP28 block inactive, USP30 block 42, USP8 block inactive and USP10 inh inactive.
For Clc1ccc2c(Nc3ccc4c(c3)OCO4)ccnc2c1 the results were USP28 block 43, USP30 block 53, USP8 block inactive, USP17 inh 56 and USP10 inh inactive.
Screening CCC(C)c1ccc(N(C(=O)c2ccco2)C(C(=O)NC2CCCC2)c2ccc(N3CCOCC3)cc2)cc1 (centres undefined) returned USP28 block inactive, USP30 block 47.6, USP8 block inactive, USP17 inh inactive and USP10 inh inactive.
Screening CNC(=O)N1CCC2(CC1)c1ncc(-c3ccccc3)n1CCN2C returned USP8 block inactive, USP17 inh inactive and USP10 inh inactive.
`COc1ccc(CNC(=O)Nc2cccc3ccccc23)cc1` gave USP28 block inactive, USP30 block 38, USP8 block 97, USP17 inh 92 and USP10 inh inactive.
`COc1cc2c(c(OC)c1OC)-c1ccc(N3CCN(Cc4ccc5c(c4)OCO5)CC3)c(=O)cc1[C@@H](NC(C)=O)CC2` gave USP28 block inactive, USP30 block inactive, USP8 block 45.1, USP17 inh inactive and USP10 inh inactive.
